GLP-1R agonist – GLP-1 receptor (human) agonism; HEK293 GLP-1R CRE-luciferase, luminescence, 4-6 h; cells express a hypersensitive GLP-1R form; Potency, µM (highest dose often 45.6 µM), inactives show at the highest dose activation, usual class: activators; P43220; AID 624172; actives 0.007% (n = 380,000); note: % of control where 0% means no effect
Target sequence (P43220 whole entry, looked up): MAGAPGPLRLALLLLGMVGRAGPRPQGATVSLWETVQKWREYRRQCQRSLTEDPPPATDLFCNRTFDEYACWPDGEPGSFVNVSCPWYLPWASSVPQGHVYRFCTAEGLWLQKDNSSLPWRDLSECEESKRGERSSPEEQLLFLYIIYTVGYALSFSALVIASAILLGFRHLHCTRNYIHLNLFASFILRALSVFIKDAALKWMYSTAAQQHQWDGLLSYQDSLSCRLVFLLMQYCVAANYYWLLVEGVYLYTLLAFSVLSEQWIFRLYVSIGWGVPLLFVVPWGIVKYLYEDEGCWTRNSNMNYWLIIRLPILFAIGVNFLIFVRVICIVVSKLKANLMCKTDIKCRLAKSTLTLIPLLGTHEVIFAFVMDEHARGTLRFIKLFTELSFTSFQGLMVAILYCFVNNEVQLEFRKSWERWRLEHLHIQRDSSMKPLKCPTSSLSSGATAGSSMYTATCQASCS
HEK293 tox – cytotoxicity counter-screen for GLP-1 receptor inverse agonists; HEK293 cAMP-luciferase reporter cells, luminescence, 24 h; Potency, µM (series often up to 38.3 µM), for inactives: at the top dose activity change, negative = inhibition, most hits filed as inhibitors; actives 0.13% (n = 410,000); AID 624418;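 note: loss of luciferase light is scored as toxicity; % is set by controls: 0 for no effect and ±100 for the full control effect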
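MLSMR compounds, 24 hr on cells at 37 deg C/5% CO2; luminescence after luciferase reagent (12 min RT). Inhibition counted as the undesired cytotoxic outcome.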
GLP-1R inv ag – GLP-1 receptor (human) inverse agonism; P43220; HEK293 GLP-1R CRE-luciferase, luminescence, 24 h; GLP-1R form is constitutively active; Potency, µM (titrated, usually from 38.3 µM), for the others: at the top dose activity change, negative = inhibition, usual class: inhibitors; actives 1.6% (n = 410,000); note: % is set by controls: 0 for no effect and ±100 for the full control effect; nearly all actives have a fitted effect of over 55% in size
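GLP-1R inverse agonism mode: basal reporter luminescence in engineered HEK293 cells measured after one day of compound exposure at 37 deg C, with a 12 min room-temperature detection step.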
PTHR1 agonist – activates the human parathyroid hormone receptor PTHR1; actives 0.075% (n = 410,000); HEK293 GP2 PTHR1 cells, GloSensor cAMP luminescence, 1 h; Potency, µM (doses to about 115 µM), for the others: top-dose activation, usual class: activators; note: nearly all actives have a fitted effect of over 55% in size
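HEK-293-derived GP2 cells expressing PTHR1 and a GloSensor cAMP reporter, 3,000/well, plated overnight, given luciferin plus IBMX (each 0.5 mM as added) for 1 h at 37 °C, then compound for 1 h at 37 °C. Luminescence was read after 15 min at room temperature.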
RGS4 inhibitor – human RGS4 inhibition | Transcreener GDP fluorescence polarization, RGS4-accelerated GTP hydrolysis | Potency, µM (top dose mostly 114 µM), for inactives: top-dose activity change, negative = inhibition, actives largely listed as inhibitors | actives 0.039% (n = 390,000) | AID 504845; note: % is set by controls: 0 for no effect and ±100 for the full control effect; nearly all actives have a fitted effect of over 75% in size
Target sequence (P49798 whole entry, looked up): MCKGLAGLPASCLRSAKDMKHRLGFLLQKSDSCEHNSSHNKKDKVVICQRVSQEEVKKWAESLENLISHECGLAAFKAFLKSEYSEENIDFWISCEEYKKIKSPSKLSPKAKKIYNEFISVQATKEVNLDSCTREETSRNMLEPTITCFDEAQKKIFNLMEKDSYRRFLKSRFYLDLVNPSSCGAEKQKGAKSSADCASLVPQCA
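MLSMR compounds (23 nl, pin-transferred) preincubated 10 min at room temperature with a 500nM (2x) first reagent, then RGS4 at 900nM (2x) plus Transcreener GDP mix added; fluorescence polarization (620/688 nm) read before and after 90 min at 30 °C.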
* marks the source's active call; other numbers are inactive results; i = inactive; ? = inconclusive; nt = no result given; ! = not active in a repeat; [ ] = remark or other dose. This is a sample that favours compounds with a hit; in the whole collection about 1.7% have one here. Calls come from the whole dose curve; as a rule, active = well fitted curve in the direction sought with a large enough effect; inconclusive = small, poorly fitted or top-dose-only effect, or another doubt; inactive = no such curve, though single readings can be large; an effect the other way counts as inactive or inconclusive. Potency is the fitted concentration of half-maximal effect.

SMILES | GLP-1R agonist | HEK293 tox | GLP-1R inv ag | PTHR1 agonist | RGS4 inhibitor
Cc1c(N)nc([C@@H](CC(N)=O)NC[C@H](N)C(N)=O)nc1C(=O)N[C@H](C(=O)N[C@H](C)[C@H](O)[C@H](C)C(=O)N[C@@H](C(=O)NCCc1nc(-c2nc(C(=O)NCCC[S+](C)C)cs2)cs1)[C@H](C)O)[C@H](O[C@@H]1O[C@@H](CO)[C@@H](O)[C@H](O)[C@@H]1O[C@H]1O[C@H](CO)[C@H](O)[C@H](OC(N)=O)[C@@H]1O)c1cnc[nH]1 | -5.7% | nt | nt | nt | nt
COc1cc(C(=O)Oc2ccccc2/C=N/NC(=O)c2ccc(C)cc2)cc(OC)c1OC | 4.1% | ? | 1.58µM* | i | -19.8%
COc1ccccc1/C=C/C1(C(=O)NC2CCCC2)CC(=O)N1c1ccc(F)cc1 (configuration not stated) | -0.8% | ? | 3.55µM* | -5.6%[57.5 µM] | -7.1%[56.9 µM]
COc1ccc(-c2nn(-c3ccccc3)cc2C(=O)N2c3ccc(C)cc3C3CN(C)CCC32)cc1 (configuration not stated) | 8.6% | 4.0% | 14.1µM* | i | -2.3%
CCOc1ccc(-c2nc(CSCC(=O)NCCc3ccc(OCC)c(OCC)c3)c(C)o2)cc1 | nt | -4.9% | ? | -24.2% | 1.2%
CCOc1ccc(NC(=O)C2C3c4ccccc4C(c4ccccc43)C2C(=O)O)cc1 (configuration not stated) | -7.3% | -4.1% | ? | i | -7.5%
COc1ccc(-n2c(/C=C/c3ccc(O)cc3)nc3ccccc3c2=O)cc1 | 9.2% | -29.4% | 10µM* | -47.8% | 5.1%
CCC(=C(c1ccc(OC)cc1)c1ccc(OC)cc1)c1cn(CC(O)CN2CCN(C)CC2)c2ccccc12 (configuration not stated) | -22.5% | ? | 10µM* | i | -9.2%
COc1ccccc1C(=O)Nc1ccc2nc(SCC(=O)N3CCCc4ccccc43)sc2c1 | nt | -13.1% | ? | i | -4.7%
Cc1ccsc1C(=O)C1CCCN(Cc2cccc(-n3cccn3)c2)C1 (configuration not stated) | 21.2% | 4.3% | 7.94µM* | -0.2% | -3.9%
COc1c(C)cc(C(=O)C2CCCN(Cc3cccc(C)n3)C2)cc1C (configuration not stated) | -5.3% | -18.7% | 8.91µM* | -1.7% | 7.3%
COc1cc(NC(=O)c2csc(N)n2)cc(C(=O)Nc2cccc(C(F)(F)F)c2)c1 | 0.0% | ? | 3.98µM* | -85.4% | -24.5%
Cc1ccc2ccc(S(=O)(=O)NCc3ccco3)cc2c1 | 10.2% | 25.2% | 9.9% | -40.1% | -36.5%
COCCCNC(=S)NCCCNc1nc2cc(C)cc(C)c2cc1C#N | 23.4% | -2.0% | 11.2µM* | -5.7% | -2.1%
Cc1ccc(N(CCC#N)C(=O)CCl)cc1C | -1.1% | ? | 2.82µM* | -4.0% | -14.6%
Clc1ccc(N2CCNCC2)nn1 | -9.2% | 2.9%[0.307 µM] | -8.9%[0.307 µM] | -23.3% | -26.0%
C=C1C(=O)O[C@@H]2C[C@@H](C)[C@@H]3C=CC(=O)[C@@]3(C)[C@@H](O)[C@H]12 | -9.8% | ? | 2.51µM* | -53.7% | 21.2µM*
COC(=O)c1ccc(COc2ccccc2/C=N/NS(=O)(=O)c2ccc(C)cc2)cc1 | -12.4% | ? | 0.0% | i | 6.1%
ClC(Cl)(Cl)c1nc2ccccc2n2nncc12 | 30.7% | ? | ? | i | -1.0%
Cc1nc(N2N=C3/C(=C/c4ccc(F)cc4)CCCC3C2c2ccc(F)cc2)sc1C(=O)N(C)C (configuration not stated) | -4.4% | 410.1% | 10µM* | -20.5% | -21.5%
O=C(CNC(=O)OCc1ccccc1)Nc1ccc(Br)cc1C(=O)c1ccccc1 | -8.8% | -27.0% | 11.2µM* | i | -26.9%
Cc1ccc(S(=O)(=O)NCCC(=O)Nc2ccc(Cl)cc2C(=O)c2ccccc2)cc1 | 8.2% | 11.2% | 11.2µM* | -16.4% | -1.3%
COc1cccc(C(=O)C2CCCN(Cc3cccc(C)n3)C2)c1 (configuration not stated) | 4.0% | ? | ? | -21.7% | 11.5%
CCNc1nc(N)c(C(=O)c2ccc(Cl)s2)s1 | -3.8% | ? | ? | -3.4%[57.5 µM] | -8.7%
COc1cccc(CC(=O)N2CCN(Cc3cccc(Cl)c3)CC2)c1 | 13.2% | -15.9% | ? | -13.9% | 10.2%
SMILES | GLP-1R agonist | HEK293 tox | GLP-1R inv ag | PTHR1 agonist | RGS4 inhibitor
Cc1nc2cc(-c3cccc(F)c3)nn2c(C)c1CCC(=O)N1CCC2(CC1)OCCO2 | -3.4% | -2.3% | 25.2% | -16.2%[57.5 µM] | -34.7%
CN1C(=O)C(=Cc2ccccc2OCc2ccccc2Cl)C(=O)N(C)C1=O | 10.3% | -21.6% | 10µM* | i | ?
CCNC(=O)C1CCCN(Cc2cc(C(F)(F)F)ccc2Cl)CC1 (configuration not stated) | 7.0% | 2.2% | ? | i | nt
Cc1cc(N=Nc2ccccc2C)ccc1N | 17.4% | -21.2% | 10µM* | -23.0% | -11.6%
O=C(c1[nH]c(C(F)(F)F)nc1-c1ccccc1)N1CCc2c([nH]c3ccccc23)C1 | -1.7% | ? | ? | -10.8% | nt
CCOc1ccccc1N1CCN(C(=O)c2ccc3c(c2)OCO3)CC1 | 4.8% | ? | ? | -60.3% | -7.2%
Cc1ccc2c(c1)C1CN(C)CCC1N2C(=O)c1ccco1 (configuration not stated) | 0.8% | -23.3% | -17.9% | i | -26.0%
COc1cccc(-c2ccc3c(N)c(C(=O)Nc4cc(C(F)(F)F)ccc4OC)sc3n2)c1 | 0.1% | 34.7% | 37.5% | i | -28.3%
O=C(C1CCN(c2ncnc3c2nc2n3CCCCC2)CC1)N1CCN(c2cccc(Cl)c2)CC1 | -1.8% | ? | 8.91µM* | -45.1% | -6.4%
Cc1nc2ccc(NC(=O)c3cccc(S(=O)(=O)N(C)c4ccccc4)c3)cc2s1 | -32.1% | ? | 5.62µM* | -32.6% | -17.7%
Nc1ccc2c(c1)C(=O)C(=O)c1ccccc1-2 | -32.5% | 3.55µM* | ? | -26.9% | ?
Cc1cccc(-c2cc3nc(-c4ccccc4)cc(N4CCC5(CC4)OCCO5)n3n2)c1 | 0.5% | 113.3% | 10µM* | i | 20.5%
CCOc1ccc(NC(=O)CN(c2ccc([N+](=O)[O-])cc2)S(=O)(=O)c2ccccc2)cc1 | ? | ? | 3.98µM* | -16.1% | -25.4%
CN1C(=O)C(=Cc2ccccc2OCc2ccc(C(=O)O)cc2)C(=O)N(C)C1=O | 0.1% | -1.9% | 26.4% | i | -28.9%
CCC1C(=O)OCC1Cc1cncn1C (configuration not stated) | 11.2% | nt | nt | nt | 26.7µM*!
Cc1ccc(N2C(=O)NC(=O)/C(=C\c3cc(C)n(-c4sc5c(c4C#N)CCCC5)c3C)C2=O)cc1 | 7.0% | -22.7% | 3.55µM* | -14.5% | ?
O=c1cc(CSc2ccc(Cl)cc2)nc(-c2ccccn2)[nH]1 | 7.2% | ? | ? | -41.8% | -35.4%
Cc1ccc(C(=O)Nc2nc3ccccc3[nH]2)cc1 | -5.9% | -13.4% | 1.26µM* | -41.3% | 23.6%

Assay outcomes deposited in PubChem BioAssay by National Center for Advancing Translational Sciences (NCATS).
